Compound activity deposited in PubChem BioAssay by National Center for Advancing Translational Sciences (NCATS).
This is a sample that favours compounds with a hit; in the whole collection about 2.6% have one here.
Prx2 Sm inh = inhibitors of Schistosoma mansoni peroxiredoxin 2; S. mansoni Prx2 activity coupled to TGR/GSH (TGR is thioredoxin glutathione reductase), NADPH fluorescence loss, qHTS; Potency, µM; 65,000 compounds, 0.07% hits; AID 448
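Purified S. mansoni TGR and Prx2 in pH 7.4 phosphate buffer with EDTA and Tween-20 were preincubated with compounds for 15 min. Further NADPH/GSH was added, then a 2.5 mM H2O2 aliquot initiated turnover, followed kinetically by NADPH fluorescence.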
AmpC nodet inh = blocks E. coli AmpC beta-lactamase in absence of detergent. Potency, µM (top dose mostly 28.7 µM), without a hit: at the top dose activity change, negative = inhibition. P00811. AID 585. AmpC nitrocefin hydrolysis, absorbance 480 nm, no detergent. 71,000 compounds, 1.8% hits; further: % of control where 0% means no effect
Target sequence (P00811 whole entry, looked up): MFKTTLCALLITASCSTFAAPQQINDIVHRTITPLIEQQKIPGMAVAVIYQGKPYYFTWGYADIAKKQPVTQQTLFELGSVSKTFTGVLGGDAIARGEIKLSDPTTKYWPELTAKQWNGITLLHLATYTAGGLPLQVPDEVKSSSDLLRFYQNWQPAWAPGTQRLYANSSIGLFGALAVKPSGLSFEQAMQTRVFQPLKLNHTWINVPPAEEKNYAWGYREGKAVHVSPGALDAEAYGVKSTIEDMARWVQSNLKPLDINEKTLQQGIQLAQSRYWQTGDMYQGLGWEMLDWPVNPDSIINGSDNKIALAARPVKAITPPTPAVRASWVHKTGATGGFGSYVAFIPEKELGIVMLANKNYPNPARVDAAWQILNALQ
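AmpC, 20 mM phosphate pH 7.0; 15 min cpd preinc, RT; start with nitrocefin (800 uM stock); A480 kinetic read, 20 s intervals, 4 min. No-enzyme wells = negative control.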
AmpC det inh = inhibitors of E. coli AmpC beta-lactamase with detergent. P00811. purified AmpC, nitrocefin hydrolysis with detergent. Potency, µM (highest dose often 28.7 µM), for inactives: at the highest dose activity change, negative = inhibition. 71,000 compounds, 0.09% hits. AID 584; active means well fitted curve in the direction sought with a large enough effect; inconclusive means small, poorly fitted or top-dose-only effect; further: on the % scale 0 is the no-effect control and ±100 the full control effect
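E. coli AmpC (5.3 nM) in 20 mM phosphate pH 7.0 with 0.01% Triton X-100, preincubated 15 min RT with compound; nitrocefin (2 uL of 800 uM stock) hydrolysis followed by 480 nm absorbance every 20 s over 4 min.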
Anthrax LT inh = blocks cellular internalization of anthrax lethal toxin | Cells, anthrax lethal toxin internalization, FRET ratio (460/530) | 70,000 compounds, 0.67% hits | Potency, µM (series often up to 40 µM), inactives show at the highest dose activity change, negative = inhibition, hits mostly inhibitors | AID 912; further: on the % scale 0 is the no-effect control and ±100 the full control effect; nearly all actives have a fitted effect of over 50% in size
* hit, by the source's call; ? = inconclusive; . = no result given; [ ] = dose if it differs, or a comment. Unless noted, the call rests on the fitted dose curve. Potency means the concentration at half of the fitted maximal effect.

SMILES | Prx2 Sm inh | AmpC nodet inh | AmpC det inh | Anthrax LT inh
Clc1ccc(-c2nnc(SCc3nc(-c4ccccc4)no3)o2)cc1 | >57 | 3.98µM*[single pt active] | 11.2% | ?
Cc1ccc2nc(SCC(=O)NCc3ccco3)c(C#N)cc2c1 | >57 | 15.8µM*[single pt active] | 8.8% | -13.1%
CC1(C(=O)NC2CCCCCC2)CCC(=O)N1Cc1ccc2c(c1)OCO2 (stereo not drawn) | >57 | 40.9% | 2.7% | -1.8%
COc1cc(C2NC(=O)NC(C)=C2C(=O)OCc2ccccc2)ccc1O (stereo not drawn) | . | -3.6% | 4.8% | -11.8%
O=C(CN1C(=O)c2cccc3cccc1c23)NCC1CCCO1 (stereo not drawn) | >57 | 3.7% | -6.2% | 0.0%
Cc1ccc(S(=O)(=O)N(CC(O)CN2CCCCC2)c2ccccc2)cc1 (stereo not drawn) | >57 | 3.98µM*[single pt active] | 11.7% | 8.1%
COc1cccc(C2CC(c3ccccc3)Nc3nc(N)nn32)c1 (stereo not drawn) | >57 | 3.98µM*[single pt active] | 9.4% | 4.2%
COc1ccc(CNC(=O)Cc2nn(C)c(=O)c3ccccc23)cc1 | >57 | 3.4% | -1.6% | -8.6%
Cc1ccccc1NS(=O)(=O)c1ccc2[nH]cc(C(=O)N(C)Cc3ccco3)c(=O)c2c1 | >57 | -14.4% | 1.0% | 6.2%
Cc1noc(/C=C/N(C)C)c1S(=O)(=O)N1CCc2ccccc21 | >57 | 3.98µM*[single pt active] | 16.2% | ?
CN(C)c1ccc(/C=c2\sc3n(c2=O)CCCN=3)cc1 | >57 | 24.7% | -7.3% | -2.7%
Clc1ccc(OCc2nn3c(C4CCCCC4)nnc3s2)c(Cl)c1 | >57 | 34.9% | -0.6% | 2.1%
COc1ccc(NC(=O)CSc2nnc(Cn3c(=O)sc4ccccc43)n2C)cc1 | >57 | ? | 9.8% | -5.5%
CCC1CCCN1Cn1cnc2c([nH]c3ccc(OC)cc32)c1=O (stereo not drawn) | >57 | 2.0% | -1.5% | -5.3%
O=C(Nc1nc(-c2cccs2)cs1)c1ccc(S(=O)(=O)N2CCCC2)cc1 | >57 | 12.6µM* | 2.0% | ?
CC(=O)n1cc(-c2ccncc2)c2ccccc21 | >57 | 3.16µM*[single pt active] | 9.7% | 15.1%
COc1ccccc1CN1CCCC2(CCN(C(=O)c3cnccn3)CC2)C1 | >57 | 8.8% | 2.4% | ?
CCOC(=O)c1ccc(NC(=O)C2CCN(S(=O)(=O)CC)CC2)cc1 | >57 | 25.2% | -4.9% | 8.6%
COc1ccc2[nH]cc(CCNc3ccnc(-c4ccoc4)n3)c2c1 | >57 | -22.6% | 9.8% | ?
COCCNC(=O)c1ccc(CS(=O)(=O)c2c(Cl)cccc2Cl)o1 | >57 | 20.2% | 7.2% | 1.0%
CCCCCCNC(=O)c1c(O)c2ccccc2[nH]c1=O | >57 | 12.6µM* | 2.0% | 21.8%
Cc1ccc(-c2cn3cccnc3n2)cc1NC(=O)c1c(-c2ccccc2Cl)noc1C | >57 | 127.2% | -7.2% | -5.7%
C=CCSc1nnc(NC(=O)CSc2nc3ccccc3o2)s1 | >57 | 10µM*[single pt active] | -3.1% | 26.0%
CN(Cc1ccco1)C(=O)C(Cc1ccccc1)NS(=O)(=O)c1ccc2c(c1)CCC(=O)N2 (stereo not drawn) | >57 | 3.98µM*[single pt active] | 16.8% | 2.3%
CCN1CSC(=S)N(Cc2ccc(OC)cc2)C1 | >57 | -1.5% | -0.8% | -41.4%
SMILES | Prx2 Sm inh | AmpC nodet inh | AmpC det inh | Anthrax LT inh
Cc1c2ccncc2c(C)c2c1[nH]c1ccccc12 | >57 | 1.3%[12.8 µM] | -4.3%[12.8 µM] | 5.01µM*
CCCn1c(NCc2cc(C)ccc2O)nc2ccccc21 | . | 3.0% | 0.6% | -17.5%
CC(C)CCSc1nnc(Cn2c(=O)sc3ccccc32)n1C | >57 | 3.98µM*[single pt active] | 13.8% | -12.6%
Cc1cc(NS(=O)(=O)c2ccc(NC(=O)COc3ccccc3C(C)C)cc2)no1 | >57 | 3.98µM*[single pt active] | 5.9% | -15.5%
CC(=O)c1c(C)[nH]c(C(=O)Nc2cccnc2)c1C | >57 | -2.9% | -0.4% | 6.3%
CCOc1ccccc1NC1c2ccccc2C(=O)N1c1ccc(C)cn1 (stereo not drawn) | >57 | -3.1% | 12.7% | -26.1%
COc1cccc2c1[C@@H]1CN(CCCCn3c(=O)[nH]c4c(sc5ncc(-c6ccccc6)nc54)c3=O)C[C@H]1CO2 | >57 | 102.9% | -1.2% | 25.1µM*
COc1cccc(Cn2nnc(C(=O)Nc3cc(C)ccc3OC)c2N)c1 | >57 | 3.98µM*[single pt active] | 11.4% | -6.7%
CCn1ncc(C2=NOC(C(=O)Nc3c(C)n(C)n(-c4ccccc4)c3=O)C2)c1C (stereo not drawn) | >57 | 3.98µM*[single pt active] | 8.5% | -2.7%
Cc1ccc(NC(=O)CSc2nnc(Cn3c(=O)sc4ccccc43)n2C)cc1Cl | >57 | 3.98µM*[single pt active] | 7.6% | 5.0%
CCc1ccc(N2CC34C=CC(O3)C(C(=O)OC)C4C2=O)cc1 (stereo not drawn) | >57 | 3.98µM*[single pt active] | 6.2% | -14.0%
COc1cc(C)c(C)cc1S(=O)(=O)N1CCCCC1c1cccnc1 (stereo not drawn) | >57 | 71.8% | -4.9% | -1.9%
CCOC(=O)C(C)Sc1nnc(Cc2cc(=O)[nH]c(=O)[nH]2)n1-c1ccc(OCC)cc1 (stereo not drawn) | >57 | 3.98µM*[single pt active] | 11.4% | 0.9%
CCOC(=O)C1CCCN(c2c(N3CCN(c4ccccn4)CC3)c(=O)c2=O)C1 (stereo not drawn) | >57 | 3.98µM*[single pt active] | 11.0% | 1.1%
COc1ccc(CNC(=O)Cn2nc(C(F)(F)F)c3c2CCC3)cc1 | >57 | 6.6% | -2.0% | -5.3%
O=C(O)Cn1c(=O)oc2cc(S(=O)(=O)NC3CCCCC3)ccc21 | >57 | 2.51µM*[single pt active] | 11.1% | -3.0%
COc1ccc(CCNC(=O)C2(C)CCC(=O)N2Cc2ccc3c(c2)OCO3)cc1OC (stereo not drawn) | >57 | 3.98µM*[single pt active] | 11.5% | -0.9%
CN(C)Cc1cc(C(C)(C)C)ccc1-c1ccc(C(C)(C)C)cc1CN(C)C | >57 | -4.5%[5.75 µM] | -4.8%[5.75 µM] | 3.6%[8 µM]
O=C(NCc1ccc2c(c1)OCO2)c1cc2c(s1)CSC2 | >57 | 12.6µM*[single pt active] | 5.5% | -3.1%
CCOC(=O)CCS(=O)(=O)c1nc(-c2ccccc2)cc(C(F)(F)F)n1 | >57 | 16.2% | 1.1% | ?
Cc1ccc(S(=O)(=O)Nc2ccc3nc(N)sc3c2)cc1 | >57 | 10µM* | 2.1% | -20.9%
CCOc1ccc(NC(=O)CSc2nnc(Cn3c(=O)sc4ccccc43)n2C)cc1 | >57 | 3.98µM*[single pt active] | 25.0% | -3.9%
O=C(CN(C1CC1)S(=O)(=O)c1ccc(S(=O)(=O)NC2CCCCC2)cc1)Nc1ccccc1 | >57 | -22.0% | -2.8% | 10µM*
Cn1c(Cn2c(=O)sc3ccccc32)nnc1SCC(=O)Nc1ccccc1 | >57 | 3.98µM*[single pt active] | 14.2% | 1.2%
COc1ccccc1OCC(=O)N(Cc1nc(-c2ccc(Cl)cc2)no1)C(C)C | >57 | 160.0% | 7.4% | ?
SMILES | Prx2 Sm inh | AmpC nodet inh | AmpC det inh | Anthrax LT inh
COCC(=O)N1CCC[C@@]2(CCN(Cc3cc(C(F)(F)F)cc(C(F)(F)F)c3)C2)C1 | >57 | 104.2% | 7.7% | -2.2%
CC(=O)N1C(=O)N(C(C)=O)C2C1N(C(C)=O)C(=O)N2C(C)=O (stereo not drawn) | >57 | -0.5% | -4.0% | -18.1%
COc1cc2c(=O)n(Cc3ccco3)c(=O)n(CC(=O)c3cccc(Br)c3)c2cc1OC | >57 | 6.31µM* | ? | -3.7%
CC(C)(C)c1ccc(S(=O)(=O)NCCc2ccncc2)cc1 | >57 | 7.5% | -0.6% | -8.2%
CCCNC(=O)C(Cc1ccccc1)NS(=O)(=O)c1ccc2c(c1)CCC(=O)N2 (stereo not drawn) | >57 | 3.98µM*[single pt active] | 12.7% | -13.7%
CCOc1ccc(Nc2nc(C)cc(C)c2C#N)cc1 | >57 | 4.6% | -4.1% | -13.9%
